Data on twelve compounds can be found in PubChem BioAssay.

Activity calls are given as the source filed them. Unless noted, no rule for the calls is given here.

The nature of test [1]: growth inhibition, single agent or in combination, cell-based, chromothripsis tumors, cisplatin or BGB combos (AID 1671449; in the data active = inhibition above about 80%;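 also: cells exposed for 96 hours; 0% = vehicle DMSO and 100% = killing by high DMSO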). The settings on record: LFS_MB_P medulloblastoma cells.
Test [2] is described as follows: growth inhibition, single agent and combos, cell-based, chromothripsis tumors, cisplatin or BGB combos (AID 1671450; in the data active = inhibition above about 80%;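 also: cells exposed to compound for four days; 0% = vehicle DMSO and 100% = cell killing by high DMSO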). The settings on record: HDN33 neuroblastoma cells, stronger effect = higher value.
The nature of test [3]: growth inhibition, single agents and combos, ICB984, cell-based, cisplatin or BGB combos, synergistic combos for chromothripsis tumors (AID 1671451).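 Also: cells exposed for 96 hours before readout; 0% = vehicle DMSO and 100% = killing by high DMSO.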 The settings on record: ICB984 medulloblastoma cells, drug combinations, stronger effect = higher value.
Test [4] in a line: growth inhibition, single agents and combos, LFS_MB_1R, cell-based, cisplatin or BGB combos, synergistic combos for chromothripsis tumors (AID 1671452; in the data active = inhibition above about 80%;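 also: cells exposed for 96 hours before readout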). Conditions: LFS_MB_1R medulloblastoma cells, stronger effect = higher value.
Test [5] can be described thus: growth inhibition, single agents and combos, HTB85, cell-based, BGB or cisplatin IC20 combos, synergistic combos for chromothripsis tumors (AID 1671453; in the data active = inhibition above about 80%;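 also: cells exposed for 96 hours before readout; 0% = vehicle DMSO and 100% = high DMSO killing control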). Conditions: HTB85 osteosarcoma cells, drug combinations, stronger effect = higher value.
Test [6] is described as follows: growth inhibition, single agents and combos, CRL2098, cell-based, BGB or cisplatin IC20 combos, synergistic combos for chromothripsis tumors (AID 1671454; in the data active = inhibition above about 80%;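 also: cells exposed for 96 h before readout; 0% = vehicle DMSO and 100% = killing by high DMSO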). Conditions: CRL2098 osteosarcoma cells, drug combinations, stronger effect = higher value.
Test [7] can be described thus: growth inhibition, single agents and combos, HD-MB03, cell-based, BGB or cisplatin IC20 combos, synergistic combos for chromothripsis tumors (AID 1671455; in the data active = inhibition above about 83%;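 also: 0% = vehicle DMSO and 100% = high DMSO as cytotoxic control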). The settings on record: HD-MB03 medulloblastoma cells, stronger effect = higher value.
The nature of test [8]: growth inhibition, single agents and combos, UWB1.289, cell-based, BGB or cisplatin combos, synergistic combos for chromothripsis tumors (AID 1671456; in the data active = inhibition above about 80%;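 also: cells exposed to compound for four days; 0% = vehicle DMSO and 100% = killing by high DMSO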). Conditions: UWB1.289 ovarian carcinoma cells, stronger effect = higher value.
A short description of test [9]: growth inhibition, single agents and combos, LFS_MB_2R, cell-based, cisplatin combos, synergistic combos for chromothripsis tumors (AID 1671457; in the data active = inhibition above about 80%;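 also: cells exposed to compound for four days before readout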). Conditions: LFS_MB_2R medulloblastoma cells, stronger effect = higher value.
A short description of test [10]: growth inhibition, MDA-MB-436, cell-based, BGB or cisplatin combos, synergistic combos for chromothripsis tumors (AID 1671458).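 Also: cells exposed for 96 hours; 0% = vehicle DMSO and 100% = killing by high DMSO.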 The settings on record: MDA-MB-436 breast carcinoma growth inhibition, drug combinations, stronger effect = higher value.
Test [11] in a line: UWB1.289_BRCA1 ovarian cancer growth, cell-based, BGB or cisplatin combinations (AID 1671459; in the data active = inhibition above about 80%). Conditions: UWB1.289 BRCA1 ovarian carcinoma, drug combinations, stronger effect = higher value.
A short description of test [12]: drug combination toxicity in non-malignant astrocytes – cell-based, BGB or cisplatin IC20 combos, cytotoxicity control for chromothriptic childhood tumor combination screen (AID 1671460; in the data active = inhibition above about 80%;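 also: cells exposed to compounds for 96 hours before viability readout; 0% = vehicle and 100% = killing control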). The settings on record: Human astrocytes, viability inhibition, drug combinations, at 0.5 µM, stronger effect = higher value.
The nature of test [13]: BT084 cell growth, single and combined drugs, ICGC_MB145, cisplatin and BGB IC40 combos (AID 1671461; in the data active = inhibition above about 80%;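 also: cells exposed to drugs for 96 hours; 0% = vehicle DMSO and 100% = high DMSO full killing control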). Conditions: BT084 medulloblastoma cells, drug combinations, stronger effect = higher value.
A short description of test [14]: RCMB18 cell growth, single agent and combined, cisplatin and BGB IC40 combos (AID 1671462; in the data active = inhibition above about 80%;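 also: cells exposed to compound for four days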). Conditions: RCMB18 medulloblastoma cells, stronger effect = higher value.
Test [15] in a line: CRL1545 cell growth, single agent and combined, cisplatin and BGB IC20 combos (AID 1671464; in the data active = inhibition above about 80%;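 also: cells exposed to compound for 96 hours before readout; 0% = vehicle DMSO and 100% = high DMSO killing control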). The settings on record: CRL1545 osteosarcoma cells, stronger effect = higher value.
Test [16] can be described thus: antimalarial activity against Dd2 strain (AID 2302;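 active = growth inhibition above 50% at the single 2 µM test dose, taken to imply half-maximal potency below 2 µM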;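 also: 0% = DMSO untreated growth and 100% = chloroquine plus artemisinin killed control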). The settings on record: P. falciparum Dd2 in RBCs, LDH growth readout, 72 h; at 2 µM; stronger effect = higher value.
Test [17] is described as follows: human hepatoma cell viability loss – ATP luminescence, cytotoxicity control for P. falciparum antimalarial project, primary screen (AID 2303;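 active = inhibition above 50%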;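 also: 0% = DMSO wells and 100% = digitonin-killed cells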). The settings on record: HepG2 viability, 24-48 h, at 10 µM, stronger effect = higher value.
Test [18] deals with L-lactate dehydrogenase (Plasmodium falciparum (isolate CDC / Honduras)) (UniProt Q27743). Kind of test: PfLDH activity inhibition – cell lysate, 3D7 strain, counter-screen for P. falciparum growth inhibition project (AID 2304).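 Also: 0% = vehicle and 100% = reference inhibitor.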 The settings on record: P. falciparum 3D7 crude extract, LDH APAD/NBT absorbance; at 2 µM; stronger effect = higher value. For orientation: The purpose of a counterscreen is to sort out artefacts and off-target activity.
Chain of L-lactate dehydrogenase (Plasmodium falciparum (isolate CDC / Honduras)) (Q27743 whole entry, looked up): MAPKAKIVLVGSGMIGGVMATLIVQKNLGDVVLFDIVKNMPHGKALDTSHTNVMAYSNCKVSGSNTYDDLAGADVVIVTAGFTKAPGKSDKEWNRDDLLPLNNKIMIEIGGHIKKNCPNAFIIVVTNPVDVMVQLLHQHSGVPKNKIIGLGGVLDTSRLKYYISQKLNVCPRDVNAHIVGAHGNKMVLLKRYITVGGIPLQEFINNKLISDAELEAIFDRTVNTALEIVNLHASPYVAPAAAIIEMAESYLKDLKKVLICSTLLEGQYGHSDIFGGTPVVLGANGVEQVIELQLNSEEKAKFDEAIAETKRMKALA

Test [19] can be described thus: inhibition of 3D7 malaria parasite growth – strain 3D7 (AID 2306).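 Also: 0% = DMSO wells and 100% = chloroquine plus artemisinin control wells.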 The settings on record: P. falciparum 3D7 erythrocytic growth, LDH absorbance, 72 h; at 2 µM; stronger effect = higher value.
[20] abbreviates: measured here: combination with BGB IC40, at 0.05 µM.
[21] abbreviates: measured here: with BGB IC20 combination, at 0.5 µM.
[22] abbreviates: measured here: with cisplatin IC20 combination, at 0.5 µM.
The mark [23] stands for this setting: measured here: combination with cisplatin, at 0.5 µM.
[24] abbreviates: measured here: combination with cisplatin, at 5 µM.

For the compound `Nc1nc(NC2CC2)cc(-c2cccc(Cl)c2Cl)n1`, the inhibition in test [1] (at 0.5 µM, stronger effect = higher value) is -24.4% (inactive); in test [1] (measured here: combination with BGB IC20, at 0.005 µM), 6.42%; in [1] (measured here: combination with BGB IC40, at 0.005 µM) it was -13.3%; in test [1] (setting [20]), -3.68%; in test [1] (measured here: combination with cisplatin, at 0.5 µM, stronger effect = higher value), -27.2%; in test [1] (measured here: combination with cisplatin, at 5 µM, stronger effect = higher value), -1.92%. In addition, the inhibition in test [2] (BGB combo, at 5 µM) was 4.24%; in [2] (at 0.5 µM), -22.2% (inactive); in test [2] (cisplatin combo, at 5 µM) it was -25.5%; in test [2] (setting [21]), -14.4%; in test [2] (setting [22]), -33.4%; in test [2] (single agent, at 5 µM) it was 1.5%. Moreover, the inhibition in test [3] (BGB IC20 combo, at 0.005 µM) is -16.3%; in test [3] (BGB IC40 combo, at 0.005 µM), -42.9%; in [3] (BGB IC40 combo, at 0.05 µM), -23.9%; in test [3] (at 0.5 µM), -15.4% (inactive); in test [3] (cisplatin combo, at 0.05 µM), -28.8%; in test [3] (cisplatin combo, at 0.5 µM), -25.9%. For the same compound, the inhibition was -24% in test [3] (cisplatin combo, at 5 µM); -4.67% in [3] (measured here: 5 uM single agent, at 5 µM); -47.5% (inactive) in [4] (at 0.5 µM); -29.4% in test [4] (setting [20]); -115% in [4] (setting [23]); -60.1% in test [4] (setting [24]). Also, the inhibition was -20.9% (inactive) in [5] (at 0.5 µM); -3.53% in test [5] (measured here: with BGB IC20, at 0.5 µM); -8.44% in test [5] (measured here: with BGB IC20, at 5 µM); -38.1% in test [5] (measured here: with cisplatin IC20, at 0.5 µM); -21.3% in test [5] (measured here: with cisplatin IC20, at 5 µM); 3.83% in [5] (single agent, at 5 µM). Further, the inhibition is -50% (inactive) in test [6] (at 0.5 µM); -42.1% in [6] (measured here: combination with BGB at IC20, at 0.5 µM); -36.5% in test [6] (measured here: combination with cisplatin at IC20, at 0.5 µM); -12.4% (inactive) in [7] (at 0.5 µM); -17% in test [7] (measured here: combo with BGB at IC20, at 0.5 µM); -8.02% in [7] (measured here: combo with cisplatin at IC20, at 0.5 µM). Besides, the inhibition in [8] (at 0.5 µM) was -15.7% (inactive); in test [8] (measured here: inhibition with BGB combination, at 0.05 µM) it was -10.8%; in test [8] (measured here: inhibition with cisplatin combination, at 0.05 µM) it was -19.7%; in [9] (at 0.5 µM), -12.8% (inactive); in test [9] (setting [23]), -18%; in test [9] (setting [24]) it was 18.1%. In addition, the inhibition in test [10] (at 0.5 µM) was -5.02% (inactive); in [10] (measured here: BGB combination, at 0.5 µM), -1.67%; in test [10] (measured here: BGB combination, at 5 µM), 10.3%; in [10] (measured here: cisplatin combination, at 0.5 µM) it was -5.74%; in test [10] (measured here: cisplatin combination, at 5 µM) it was 15.8%; in test [11] (BGB combination, concentration series, at 5 µM) it was 9.28%. Also, the inhibition in [11] (at 0.5 µM) is -9.72% (inactive); in test [11] (cisplatin combination, concentration series, at 5 µM) it was 10.7%; in test [12] it was -2.78% (inactive); in test [12] (measured here: combo with BGB IC20) it was -4.24%; in test [12] (measured here: combo with cisplatin IC20), 6.45%; in test [13] (at 0.5 µM), -9.21% (inactive). The inhibition in test [13] (cisplatin combination, at 0.5 µM) was -6.21%; in [13] (cisplatin combination, at 5 µM), -20.8%; in [13] (measured here: BGB IC40 combination 0.05 uM, at 0.05 µM), -10.7%; in test [13] (single agent, at 5 µM), -6.16%; in test [14] (at 0.5 µM), -8.4% (inactive); in [14] (cisplatin combo, at 5 µM), -0.639%. Also, the inhibition is -3.5% in [14] (measured here: BGB IC40 combination, at 0.05 µM); -22.4% in test [14] (setting [23]); -28.4% in test [14] (single agent, at 5 µM); -36.8% (inactive) in test [15] (at 0.5 µM); -16.7% in [15] (setting [21]); -46.8% in test [15] (setting [22]). The inhibition is -25% in [15] (single agent, at 0.05 µM) and -32.6% in test [15] (single agent, at 5 µM).

Turning to `Oc1ccc2ccccc2c1C=NNc1nc(Nc2ccccc2)nc(N2CCOCC2)n1`, the growth inhibition in test [16] was 49% (inactive); in test [19], 100% (active). Further, the inhibition in test [17] was 66% (active); in test [18], -5% (inactive).

For the compound `Nc1ccc(-c2nc3cc(C4=N[C@H]5CCCC[C@H]5N4)ccc3o2)cc1[N+](=O)[O-]`, the figures for the growth inhibition in test [16] and in test [19] were 33% (inactive) and 95% (active), respectively. Moreover, the inhibition in test [17] is 16% (inactive); in test [18], 1% (inactive).

As for `ON=C1CCc2cc(-c3nc(-c4cccc(OCCNCc5ccc(F)cc5)c4)[nH]c3-c3ccncc3)ccc21`, the growth inhibition was 69% (active) in test [16] and 89% (active) in [19]. Also, the values for the inhibition in test [17] and in test [18] were 76% (active) and -3% (inactive), respectively.

`O=C(NN=Cc1nc2ccccc2[nH]1)c1cccc([N+](=O)[O-])c1`: the growth inhibition in test [16] was 82% (active); in test [19], 99% (active). The figures for the inhibition in test [17] and in test [18] were -3% (inactive) and 2% (inactive), respectively.

Take `COc1ccc(Nc2nc(NN=Cc3cc(Cl)ccc3O)nc(Nc3ccccc3)n2)cc1`: the growth inhibition was 10% (inactive) in [16] and 100% (active) in test [19]. In addition, the inhibition in test [17] is 55% (active); in test [18], 0% (inactive).

`Oc1cccc(-c2nc(-c3ccccc3)c(-c3ccc4oc5ccc(-c6[nH]c(-c7cccc(O)c7)nc6-c6ccccc6)cc5c4c3)[nH]2)c1`: the growth inhibition in [16] was 35% (inactive); in test [19], 91% (active). In addition, the values for the inhibition in test [17] and in [18] were 30% (inactive) and 4% (inactive), respectively.

For `CC[C@@H]([C@@H](CC(C)C)C(=O)N[C@@H](CCCCNC(=O)OCc1ccccc1)C(=O)Nc1ccccn1)N(O)C=O`, the figures for the growth inhibition in [16] and in [19] were 99% (active) and 98% (active), respectively. In addition, the inhibition is -7% (inactive) in test [17] and -8% (inactive) in test [18].

Turning to `CO[C@H](C)[C@H](NC(=O)[C@H](CC(C)C)[C@H](CCC(F)(F)F)N(O)C=O)C(=O)Nc1nccs1`, the results for the growth inhibition in [16] and in test [19] were 96% (active) and 99% (active), respectively. Besides, the inhibition in [17] is 0% (inactive); in test [18], 1% (inactive).

Regarding `c1cc2nc(CCCCc3nc4ccc(C5=N[C@H]6CCCC[C@H]6N5)cc4[nH]3)[nH]c2cc1C1=N[C@H]2CCCC[C@H]2N1`, the growth inhibition in test [16] was 88% (active); in test [19], 90% (active). For the same compound, the values for the inhibition in test [17] and in [18] were 5% (inactive) and 6% (inactive), respectively.

Turning to `COc1ccc(Nc2nc(NN=Cc3cc(Br)ccc3O)nc(Nc3ccc([N+](=O)[O-])cc3)n2)cc1`, the growth inhibition was 37% (inactive) in [16] and 97% (active) in test [19]. The inhibition in [17] was 27% (inactive); in [18], 7% (inactive).

Take `COc1ccc(Nc2nc(NN=Cc3ccc(O)cc3)nc(Nc3ccc([N+](=O)[O-])cc3)n2)cc1`: the growth inhibition in test [16] was 16% (inactive); in test [19], 93% (active). The results for the inhibition in test [17] and in [18] were -1% (inactive) and 0% (inactive), respectively.

As a reminder, the inhibition is the relative decrease from the control value, in per cent.
